According to PubChem BioAssay AID1159580 (chemical genetic matrix, 2015):
The campaign covered roughly 5,500 compounds. About 2,000 (36%) were called active. Roughly 18% stayed inconclusive and do not appear here. Cut-off read from the data, not from the text of the source: active = normalized growth mostly below about 0.91 (no sharp cut-off); inconclusive = no clear call, values can overlap the other calls; inactive = mostly above about 0.92. This is one part of the list.

Experiment: chemical genetic growth profiling, strain panel (AID 1159580);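 note: tested at 20 µM; growth read once vehicle control cultures reached saturation at 30 °C; 1 = growth at the plate median or of vehicle wells; lower values mean less growth of the strain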
Settings: growth OD

Measured: normalized growth

COC(=O)c1cc(OC)c(=O)c2c(OC)c(OC)ccc2c1
inactive: S. cerevisiae deletion strains, locus YBR021W, strain FUR4, stronger effect = lower value 1.02 | S. cerevisiae deletion strains, locus YBR229C, strain ROT2, stronger effect = lower value 1.01 | S. cerevisiae deletion strains, locus YCL029C, strain bik1, stronger effect = lower value 0.969 | S. cerevisiae deletion strains, locus YDL035C, strain GPR1, stronger effect = lower value 1.03 | S. cerevisiae deletion strains, locus YDL074C, strain BRE1, stronger effect = lower value 1.08 | S. cerevisiae deletion strains, locus YDL101C, strain DUN1, stronger effect = lower value 1.01 | S. cerevisiae deletion strains, locus YDL134C, strain PPH21, stronger effect = lower value 1.04 | S. cerevisiae deletion strains, locus YDL185W, strain tfp1, stronger effect = lower value 0.998 | S. cerevisiae deletion strains, locus YDL192W, strain arf1, stronger effect = lower value 0.971 | S. cerevisiae deletion strains, locus YDR101C, strain arx1, stronger effect = lower value 0.975 | S. cerevisiae deletion strains, locus YDR162C, strain NBP2, stronger effect = lower value 1.01 | S. cerevisiae deletion strains, locus YDR318W, strain mcm21, stronger effect = lower value 0.969 | S. cerevisiae deletion strains, locus YDR388W, stronger effect = lower value 0.986 | S. cerevisiae deletion strains, locus YDR502C, strain sam2, stronger effect = lower value 0.99 | S. cerevisiae deletion strains, locus YER110C, stronger effect = lower value 1.01 | S. cerevisiae deletion strains, locus YER155C, strain BEM2, stronger effect = lower value 1.01 | S. cerevisiae deletion strains, locus YER167W, strain BCK2, stronger effect = lower value 1 | S. cerevisiae deletion strains, locus YGL078C, strain dbp3, stronger effect = lower value 0.995 | S. cerevisiae deletion strains, locus YGL086W, strain mad1, stronger effect = lower value 0.984 | S. cerevisiae deletion strains, locus YGL248W, strain PDE1, stronger effect = lower value 1.02 | S. cerevisiae deletion strains, locus YGR078C, strain PAC10, stronger effect = lower value 1.01 | S. cerevisiae deletion strains, locus YGR135W, strain pre9, stronger effect = lower value 0.985 | S. cerevisiae deletion strains, locus YGR229C, strain SMI1, stronger effect = lower value 1.06 | S. cerevisiae deletion strains, locus YHR079C, strain IRE1 (second series), stronger effect = lower value 1 | S. cerevisiae deletion strains, locus YHR094C, strain hxt1, stronger effect = lower value 0.972 | S. cerevisiae deletion strains, locus YHR129C, strain ARP1, stronger effect = lower value 1.02 | S. cerevisiae deletion strains, locus YHR200W, strain rpn10, stronger effect = lower value 0.985 | S. cerevisiae deletion strains, locus YIL066C, strain RNR3, stronger effect = lower value 1.02 | S. cerevisiae deletion strains, locus YIL073C, strain SPO22, stronger effect = lower value 0.951 | S. cerevisiae deletion strains, locus YIL125W, strain kgd1, stronger effect = lower value 0.978 | S. cerevisiae deletion strains, locus YIR030C, strain dcg1, stronger effect = lower value 0.986 | S. cerevisiae deletion strains, locus YJL095W, strain BCK1, stronger effect = lower value 1.04 | S. cerevisiae deletion strains, locus YJL134W, strain LCB3, stronger effect = lower value 1 | S. cerevisiae deletion strains, locus YJL168C, strain set2, stronger effect = lower value 0.972 | S. cerevisiae deletion strains, locus YJL187C, strain SWE1 (second series), stronger effect = lower value 1.02 | S. cerevisiae deletion strains, locus YKL009W, strain mrt4, stronger effect = lower value 0.977 | S. cerevisiae deletion strains, locus YKL068W, stronger effect = lower value 0.999 | S. cerevisiae deletion strains, locus YKL085W, strain MDH1 (second series), stronger effect = lower value 0.971 | S. cerevisiae deletion strains, locus YKL085W, strain MDH1, stronger effect = lower value 0.971 | S. cerevisiae deletion strains, locus YKR001C, strain vps1, stronger effect = lower value 0.966 | S. cerevisiae deletion strains, locus YLR039C, strain RIC1, stronger effect = lower value 1.03 | S. cerevisiae deletion strains, locus YLR058C, strain SHM2, stronger effect = lower value 1.03 | S. cerevisiae deletion strains, locus YLR102C, strain apc9, stronger effect = lower value 0.959 | S. cerevisiae deletion strains, locus YLR268W, strain sec22, stronger effect = lower value 0.981 | S. cerevisiae deletion strains, locus YLR330W, strain CHS5, stronger effect = lower value 1.02 | S. cerevisiae deletion strains, locus YLR371W, strain rom2, stronger effect = lower value 0.977 | S. cerevisiae deletion strains, locus YLR418C, strain cdc73, stronger effect = lower value 1.07 | S. cerevisiae deletion strains, locus YML016C, strain PPZ1, stronger effect = lower value 1 | S. cerevisiae deletion strains, locus YML032C, strain rad52, stronger effect = lower value 0.996 | S. cerevisiae deletion strains, locus YML124C, strain tub3, stronger effect = lower value 0.967 | S. cerevisiae deletion strains, locus YMR078C, strain ctf18, stronger effect = lower value 0.976 | S. cerevisiae deletion strains, locus YMR223W, strain ubp8, stronger effect = lower value 1 | S. cerevisiae deletion strains, locus YMR307W, strain GAS1, stronger effect = lower value 1.01 | S. cerevisiae deletion strains, locus YNL067W, strain RPL9B, stronger effect = lower value 0.998 | S. cerevisiae deletion strains, locus YNL233W, strain BNI4, stronger effect = lower value 1.03 | S. cerevisiae deletion strains, locus YNL250W, strain rad50, stronger effect = lower value 1.05 | S. cerevisiae deletion strains, locus YNL271C, strain bni1, stronger effect = lower value 0.981 | S. cerevisiae deletion strains, locus YNL298W, strain CLA4, stronger effect = lower value 0.984 | S. cerevisiae deletion strains, locus YNL307C, strain MCK1, stronger effect = lower value 0.952 | S. cerevisiae deletion strains, locus YNL322C, strain KRE1, stronger effect = lower value 1 | S. cerevisiae deletion strains, locus YNR052C, strain pop2, stronger effect = lower value 0.981 | S. cerevisiae deletion strains, locus YOL006C, strain TOP1, stronger effect = lower value 1.21 | S. cerevisiae deletion strains, locus YOL012C, strain htz1 0.895 | S. cerevisiae deletion strains, locus YOL147C, strain pex11, stronger effect = lower value 0.993 | S. cerevisiae deletion strains, locus YOR061W, strain CKA2, stronger effect = lower value 1 | S. cerevisiae deletion strains, locus YOR069W, strain VPS5, stronger effect = lower value 1 | S. cerevisiae deletion strains, locus YOR136W, strain idh2, stronger effect = lower value 0.977 | S. cerevisiae deletion strains, locus YOR144C, strain elg1, stronger effect = lower value 0.987 | S. cerevisiae deletion strains, locus YOR184W, strain ser1, stronger effect = lower value 0.935 | S. cerevisiae deletion strains, locus YOR316C, strain cot1, stronger effect = lower value 0.985 | S. cerevisiae deletion strains, locus YPL241C, strain CIN2, stronger effect = lower value 1 | S. cerevisiae deletion strains, locus YPR119W, strain clb2, stronger effect = lower value 0.969 | S. cerevisiae deletion strains, locus YPR141C, strain kar3, stronger effect = lower value 0.982 | S. cerevisiae deletion strains, locus YPR163C, strain tif3, stronger effect = lower value 0.977 | S. cerevisiae deletion strains, locus YPR167C, strain met16, stronger effect = lower value 0.967 | S. cerevisiae deletion strains, strain wtn01, stronger effect = lower value 0.994 | S. cerevisiae strains, strain wild type, stronger effect = lower value 1.02
